High-throughput results deposited in PubChem BioAssay by National Center for Advancing Translational Sciences (NCATS).
In the library only some 22% were active in any assay of this set; here they are far more common.
Pf growth 48h – P. falciparum growth inhibition at 48 hours (one generation) | P. falciparum luciferase growth in erythrocytes, 48 h | 310,000 compounds, 5.9% hits | Potency, µM (series often up to 28.7 µM), without a hit: top-dose activity change, negative = inhibition, hits mostly inhibitors; note: potency is the fitted concentration of half-maximal effect; % is set by controls: 0 for no effect and ±100 for the full control effect
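Parasite viability was followed by luminescence of a genomically integrated firefly luciferase. Cultures held 0.1% parasitemia at 2% hematocrit (final), incubated under 5% CO2 at 37 C.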
Shiga inhibitor – blocks Shiga toxin action in Vero cells. Vero cells, Shiga toxin protein synthesis inhibition reporter. inhibition, % at 38.7 µM. 290,000 compounds, 9.2% hits. AID 2315; in the data active = inhibition mostly above about 28%, no sharp cut-off; inactive = mostly below about 43%; note: 0% is about no effect
CHX counter – counter-screen hit for Shiga toxin inhibitors, cycloheximide. cell reporter, cycloheximide protein synthesis inhibition counterscreen. max response, %. 300,000 compounds, 12% hits. AID 2314; in the data active = max response mostly above about 13%, no sharp cut-off; inactive = mostly below about 14%; note: read at 38.3 µM for the half of the compounds with a filed dose; 0% is about no effect
LmPK inh – inhibitors of Leishmania mexicana pyruvate kinase; purified LmPK, Kinase-Glo ATP luminescence, 1 h; 290,000 compounds, 0.37% hits; Potency, µM (series often up to 57.5 µM), for inactives: at the top dose activity change, negative = inhibition, actives largely listed as inhibitors; note: potency is the fitted concentration of half-maximal effect; % is set by controls: 0 for no effect and ±100 for the full control effect
Target sequence (Q27686 whole entry, looked up): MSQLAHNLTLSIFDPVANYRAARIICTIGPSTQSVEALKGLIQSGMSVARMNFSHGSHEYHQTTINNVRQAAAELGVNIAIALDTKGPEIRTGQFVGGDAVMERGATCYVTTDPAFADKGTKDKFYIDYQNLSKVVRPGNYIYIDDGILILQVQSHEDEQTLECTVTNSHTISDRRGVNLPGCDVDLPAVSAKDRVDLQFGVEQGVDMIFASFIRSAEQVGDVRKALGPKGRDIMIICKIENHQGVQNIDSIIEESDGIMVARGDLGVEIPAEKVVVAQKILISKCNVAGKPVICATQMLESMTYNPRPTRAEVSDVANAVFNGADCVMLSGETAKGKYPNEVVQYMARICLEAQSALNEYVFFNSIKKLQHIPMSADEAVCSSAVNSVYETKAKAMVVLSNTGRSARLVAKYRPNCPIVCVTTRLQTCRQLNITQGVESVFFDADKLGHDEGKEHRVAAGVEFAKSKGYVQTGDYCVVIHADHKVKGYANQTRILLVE
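Purified LmPK (0.1 nM) converted ADP (0.1 mM) to ATP with PEP (0.5 mM) in imidazole buffer pH 7.2 with KCl and MgCl2, 1 h at room temperature. ATP was read by Kinase-Glo luminescence; data normalized to uninhibited and no-enzyme controls.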
Pf growth 96h – inhibits malaria parasite growth, 96 h; P. falciparum luciferase reporter growth, 96 h; Potency, µM (titrated, usually from 28.7 µM), for the others: top-dose activity change, negative = inhibition, usual class: inhibitors; 320,000 compounds, 6.9% hits; note: potency is the fitted concentration of half-maximal effect; % is set by controls: 0 for no effect and ±100 for the full control effect
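P. falciparum expressing integrated firefly luciferase grown in erythrocytes (2% hematocrit, 0.05% parasitemia final) with compounds for 96 hours at 37 C, 5% CO2. Growth inhibition read as loss of luminescence after adding luciferase detection reagent.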
Starred values were filed as active, the others as inactive; i = inactive; u = inconclusive; x = no result given; + = active, no number; [ ] = remark or other dose. Unless noted, calls come from the whole dose curve; as a rule, active = well fitted inhibition curve with a large enough effect; inconclusive = small, poorly fitted or top-dose-only effect, or another doubt; inactive = no such curve, though single readings can be large or run the other way.

SMILES	Pf growth 48h	Shiga inhibitor	CHX counter	LmPK inh	Pf growth 96h
O=P(O)(O)OC(CO)CO	x	-9.9	-1.7	x	x
O=c1c(NCCc2ccccc2)c(-c2ccccc2)c1=O	2.08µM*	25.1	5.9	3.3%	-15.8%
CCOC(=O)N1CCN(C(=O)CN(C)S(=O)(=O)c2ccc(OCC)cc2)CC1	-3.3%	-9.3	6.7	0.0%	36.4%
CCn1ncc(Br)c1C(=O)Nc1ccccc1OC	-4.3%	-2.8	14.1	18.8%	78.6%
O=C(O)COc1ccc(CCNS(=O)(=O)c2ccccc2)s1	2.1%	x	x	x	-4.5%
O=C(N/N=C/c1ccccc1[N+](=O)[O-])c1cccs1	157.9%	88.5*	40.6*	-13.0%	87.9%
CC(C)(C)CC(C)(C)c1ccc(O)c(CN2CCN(CCC#N)CC2)c1	1.65µM*	-10.9	-3.5	-0.2%	x
O=C(NC1CCCCCC1)c1ccc(CS(=O)(=O)Cc2ccc(F)cc2)o1	44.9%	40.4*	21.8*	1.1%	u
COc1ccccc1NS(=O)(=O)c1cc(NC(=O)Nc2cccc(C)c2)ccc1N1CCCCC1	3.7µM*	15.8	-2.4	1.7%	3.7µM*
COc1ccc(CN2C(=O)CC(=O)NC2=O)cc1	1.3%	-15.1	-9.7	8.0%	4.15µM*
NC(=O)c1ccc(SCC(=O)OCC(=O)N2CCCCC2)c([N+](=O)[O-])c1	20.8%	x	x	x	6.3%
CC(C)(C)SCCNC(=O)/C=C/c1ccccc1	u	104.1*	46.4*	0.7%	10.4µM*
c1ccc(CSc2nnc(-c3cccs3)o2)cc1	113.9%	101.3*	46.3*	2.7%	u
CCOC(=O)[C@@H]1[C@H]2COc3ccccc3[C@@H]2N2C(=O)N(c3cccc(C)c3)C(=O)[C@]12C	-21.0%	-2.9	0.2	-2.3%	u
CN(CCC#N)S(=O)(=O)c1cc2c3c(c1)CCN3C(=O)CC2	10.4%	-1.6	6.6	-0.5%	18.4%
CCN1C(=O)c2ccccc2Sc2ccc(C(=O)NCCCN3CCCCC3)cc21	-17.0%	-9.0	-6.8	-0.1%	10.4µM*
COc1ccc(-n2nc(C(=O)NCC(=O)N3CCN(c4ccccc4)CC3)c3ccccc3c2=O)cc1OC	0.1%	43.3*	22.4*	4.7%	16.3%
CCn1cc(C2=NC(C(C)C)CO2)c2ccccc21 (centres undefined)	6.7%	1.4	-1.6	0.6%	42.5%
CCN1CCN(Cc2c(O)ccc3c2O/C(=C\c2ccccc2)C3=O)CC1	u	-4.4	1.1	-18.9%	11.7µM*
COC(=O)c1ccc(C23CC4(C2)[C@H](CN(Cc2cccnc2)[C@@H]4c2ccccc2)C3c2ccc(C(F)(F)F)cc2)cc1 (some centres undefined)	2.94µM*	1.2	-1.4	3.8%	3.29µM*
Cc1ccc(SCC(=O)NC2CCS(=O)(=O)C2)cc1 (centres undefined)	39.9%	13.7	-4.6	1.8%	42.0%
CCOc1ccc(C(=O)OC(C)CN2CCN(C)CC2)cc1 (centres undefined)	x	-4.5	4.6	1.2%	12.7%
O=C(C1=C[C@H](c2csc3ccccc23)C[C@H](OCc2ccc(CO)cc2)O1)N1CCN(Cc2ccc3c(c2)OCO3)CC1	u	-22.5	-2.9	0.6%	4.15µM*
O=C(CCN1C(=O)S/C(=C\c2ccccc2)C1=O)NC1CCS(=O)(=O)C1 (centres undefined)	-6.8%	-2.9	-7.0	-13.5%	11.7µM*
COc1ccc(NC(=O)C/C(C)=N/NC(=O)c2cnccn2)c(OC)c1	-7.6%	33.8	36.9*	-1.9%	17.1%
O=C(NCc1ccccn1)c1ccc(Br)s1	3.7µM*	32.1*	17.4*	3.3%	x
CC(C)(C)n1ncc2c(=O)n(CC(=O)NCc3ccc(F)cc3)cnc21	281.0%	54.5*	27.0*	3.0%	13.1µM*
O=C(Cc1ncc(C(F)(F)F)cc1Cl)NCc1ccco1	369.0%	-7.5	1.6	-2.2%	38.4%
CCOc1cc(C2CC(=O)c3c(ccc4ccccc34)N2)ccc1O (centres undefined)	0.6%	-17.1	-2.0	3.5%	1.04µM*
O=C(Nc1ccc(Cl)c(Cl)c1)OCc1cccnc1	-81.8%	41.9*	20.1*	1.9%	u
